In PubChem BioAssay (NCATS):
Where “and” joins values, the source holds several entries; their conditions need not be identical. Identical values can stand only once. A number with no mark means an inactive call. Inconclusive results are not listed. Where a call stands in place of a potency, no number is given. Calls of active or inactive are those of the source. Unless noted, calls come from the whole dose curve; as a rule, active = well fitted curve in the direction sought with a large enough effect; inconclusive = small, poorly fitted or top-dose-only effect, or another doubt; inactive = no such curve, though single readings can be large; an effect the other way counts as inactive or inconclusive.

Experiments:
[1] = Cell Viability - BJ (AID 421; calls by dose curve;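 note: potency is the fitted concentration of half-maximal effect; cells exposed to compound for 40 hours at 37 °C before readout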); settings: BJ fibroblast viability, qHTS
How it was run: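 Luminescent ATP signal (CellTiter-Glo, 20 min at room temperature) served as the read-out of viable BJ cells after 40 hours of compound treatment. Responses were scaled between DMSO and 100 uM tamoxifen, and AC50 values were obtained by Hill modeling.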

[2] = Cell Viability - MRC5 (AID 434; calls by dose curve;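 note: potency is the fitted concentration of half-maximal effect; cells exposed to compound for 40 hours at 37 °C; potency reflects cytotoxicity seen as loss of intracellular ATP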); settings: MRC5 lung fibroblast viability, qHTS
How it was run: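 qHTS cytotoxicity in human lung fibroblast MRC5 cells; 40 hr treatment, 37 °C; cellular ATP by luciferase luminescence; DMSO = 0%, 100 uM tamoxifen = 100% inhibition; Hill-fit AC50.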

[3] = Cellular Toxicity (caspase-3) HepG2 (AID 654); settings: HepG2 caspase-3 activation, luminescence; series mostly up to 92.2 µM;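 note: cells exposed to compound for 16 hours before reading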
How it was run: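 Cells plated 5 hr at 37 °C, compound added, incubated 16 hr at 37 °C. Caspase-Glo 3/7 reagent followed, 20 min at room temperature, then luminescence read. Activation scored as signal increase; AC50 from Hill fit.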

[4] = Cellular Toxicity (caspase-3) Jurkat (AID 655); settings: Jurkat caspase-3 activation, luminescence; caspase-3 activation: at 92.2 µM (top of the series), DMSO = 0%, tamoxifen = 100%;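 note: cells exposed to compound for 16 h at 37 °C before reading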
How it was run: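 Jurkat cells (5000/well) in complete medium were treated with compounds for 16 hr at 37 °C, then Caspase-Glo 3/7 luminescence was read after 20 min at room temperature. Data normalized to DMSO (basal) and 100 uM tamoxifen (100%); AC50 from Hill fit.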

[5] = Cellular Toxicity (caspase-3) SHSY5Y (AID 657); settings: SH-SY5Y caspase-3 activation; series mostly up to 91.7 µM
How it was run: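 SH-SY5Y human neuroblastoma cells (1500/well) were treated with compounds for 16 h at 37 °C, then Caspase-Glo 3/7 luminescence was read after 1 h at room temperature. Data normalized to DMSO and 10 uM staurosporine; AC50 from Hill fits.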

[6] = Cellular Toxicity (caspase-3) BJ (AID 658); settings: BJ fibroblasts, luminescence; Potency: caspase-3 activation; series mostly up to 91.7 µM
How it was run: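 Readout: Caspase-Glo 3/7 luminescence increase in BJ cells after 16 hr treatment at 37 °C. Staurosporine and tamoxifen served as positive controls; AC50 values came from Hill modelling of data normalized to DMSO and 10 uM staurosporine.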

[7] = Cellular Toxicity (caspase-3) MRC-5 (AID 659); settings: MRC-5 cells, luminescence, normalized: DMSO 0%, 10 µM staurosporine 100%; series mostly up to 91.7 µM
How it was run: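 Concentration-dependent caspase 3/7 activation is measured in human normal lung fibroblasts (MRC-5) following 16-hour treatment. AC50 values come from standard Hill-equation modeling of luminescence normalized to DMSO and 10 uM staurosporine.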

[8] = Cellular Toxicity (caspase-3) Mesangial (AID 660); settings: mesangial cells, normalized: DMSO 0%, 100 µM tamoxifen 100%; series mostly up to 91.7 µM;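 note: combined caspase 3 and 7 activity read by Caspase-Glo luminescence; cells exposed to compound for 16 h before the caspase read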
How it was run: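 Mesangial cells, 1000/well, 5 h settle at 37 °C; compound 16 h, 37 °C; Caspase-Glo 3/7 reagent 20 min RT; luminescence. Norm.: DMSO = 0%, tamoxifen 100 uM = 100%. AC50, Hill fit.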

[9] = Cellular Toxicity (caspase-3) SK-N-SH (AID 661); settings: SK-N-SH caspase-3 activation, qHTS, DMSO as zero, staurosporine as full; series mostly up to 91.7 µM
How it was run: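 Human neuroblastoma SK-N-SH, 1500 cells/well, 5 hr pre-incubation, then compound 16 hr, 37 °C. Caspase-Glo 3/7 reagent, 1 hr RT, luminescence. Norm. to DMSO/10 uM staurosporine; Hill-fit AC50.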

[10] = Cellular Toxicity (caspase-3) Hek293 (AID 664); settings: HEK293 caspase-3 activation, DMSO = 0%, 100 µM tamoxifen = 100%; at 92.2 µM (top of the series);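 note: cells exposed to compound for 16 h at 37 °C before readout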
How it was run: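 Cells plated, 5 hr at 37 °C; compounds added; 16 hr at 37 °C; Caspase-Glo 3/7 reagent, 20 min RT; luminescence read. Activation expressed relative to DMSO and 100 uM tamoxifen, AC50 by Hill model.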

[11] = Cellular Toxicity (caspase-3) Renal Proximal Tubule (AID 667); settings: renal proximal tubule cells, primary cells freshly taken from rat; Potency: caspase-3 activation; series mostly up to 91.7 µM;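 note: cells exposed to compound for 16 hours at 37 °C before detection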
How it was run: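 Primary rat proximal tubule cells, 1000/well, 5 h plating at 37 °C, then compound 16 h at 37 °C. Caspase-Glo 3/7 reagent, 1 h RT, luminescence. Normalized to DMSO (basal) and 10 uM staurosporine (100%); Hill-fit AC50.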

[12] = MultiTox-Fluor Cytotoxicity Assay - LYMP1-001 - Dead Cells (AID 946); settings: LYMP1-001 lymphoblastoid cells, dead-cell protease fluorescence; series mostly up to 92.2 µM; note: potency is the fitted concentration of half-maximal effect
How it was run: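 AC50 from Hill fit of concentration-response; data normalized to DMSO (basal) and 15 uM tetraoctylammonium bromide (100%). LYMP1-001 lymphoblastoid cells, 2500/well, 16 hr compound at 37 C; dead-cell protease fluorescence, Ex/Em 485/520.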

[13] = Cell Viability - LYMP1-002 - Assay at 16 hr (AID 948); settings: LYMP1-002 lymphoblastoid cell viability; series mostly up to 92.2 µM; note: potency is the fitted concentration of half-maximal effect
How it was run: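 Human lymphoblastoid cells (LYMP1-002), 2500/well, were preincubated 5 hr at 37 C, then exposed to compounds for 16 hr at 37 C in complete medium. Cellular ATP was read by CellTiter-Glo luminescence after 30 min at room temperature; AC50 from Hill fits.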

[14] = MultiTox-Fluor Cytotoxicity Assay - LYMP1-002 - Live Cells (AID 955); settings: LYMP1-002 lymphoblastoid live-cell protease fluorescence viability; series mostly up to 46.1 µM
How it was run: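 Read-out is live-cell protease activity (cell-permeant GF-AFC substrate, fluorescence Ex/Em=405/510), where a decrease indicates acute toxicity. Human lymphoblastoid cells were treated 16 hours at 37 C in a concentration series, and AC50 values came from standard Hill modelling.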

[15] = Cell Viability - LYMP1-003 - Assay at 24 hr (AID 963); settings: LYMP1-003 lymphoblastoid cell viability; series mostly up to 92.2 µM
How it was run: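 Cells seeded at 2500/well, 5 hr at 37 C; compounds added; 24 hr at 37 C; CellTiter-Glo added, 30 min room temperature; luminescence read. Decrease in ATP taken as cytotoxicity, AC50 from Hill modelling.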

[16] = Cell Viability - LYMP2-026 (AID 989); settings: LYMP2-026 lymphoblastoid cell viability, qHTS; series mostly up to 92.2 µM;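 note: cells exposed to compound for 24 h at 37 °C; nearly all actives have a fitted effect of over 50% in size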; note: potency is the fitted concentration of half-maximal effect
How it was run: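 Luminescent ATP signal (CellTiter-Glo, 30 min room temperature) measures viable lymphoblastoid cells after 24 hr compound treatment at 37 C. Decreased ATP reflects acute toxicity; AC50 values come from Hill-equation modeling.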

[17] = Cell Viability - LYMP1-002 - Assay at 24 hr (AID 993); settings: LYMP1-002 lymphoblastoid cells viability; series mostly up to 92.2 µM; note: potency is the fitted concentration of half-maximal effect
How it was run: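 Cells plated 2500/well, 5 hr 37 C; compounds added, 24 hr 37 C; CellTiter-Glo added, 30 min RT; luminescence read. Tetraoctylammonium bromide positive control. Hill-equation AC50.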

[18] = qHTS Assay for Identification of Small Molecule Inducers of Hypoxia Response (AID 2120; active = well fitted curve in the direction sought with a large enough effect in the signal ratio, with a control signal flat, not every such curve was filed as active; the % refers to the signal ratio); settings: hypoxia response reporter cells, beta-lactamase ratio readout; series mostly up to 104 µM
How it was run: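 ME-180 HRE-bla cells plated in Opti-MEM/0.5% dialyzed FBS, rested 4-5 h, then dosed with compound titrations by pin tool. After 17 h at 37 degrees C, CCF4 dye loaded 2.5 h at RT; 460/530 nm ratio gave %Activity and AC50.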

[19] = molecular target: Peroxisome proliferator-activated receptor alpha (Homo sapiens) (UniProt Q07869); test: qHTS assay for small molecule agonists of the peroxisome proliferator-activated receptor alpha (PPARalpha) signaling pathway (AID 651778); settings: PathHunter PPARalpha complementation, chemiluminescence, 6 h; max response: hits give high values
Sequence of Peroxisome proliferator-activated receptor alpha (Homo sapiens) (Q07869 whole entry, looked up): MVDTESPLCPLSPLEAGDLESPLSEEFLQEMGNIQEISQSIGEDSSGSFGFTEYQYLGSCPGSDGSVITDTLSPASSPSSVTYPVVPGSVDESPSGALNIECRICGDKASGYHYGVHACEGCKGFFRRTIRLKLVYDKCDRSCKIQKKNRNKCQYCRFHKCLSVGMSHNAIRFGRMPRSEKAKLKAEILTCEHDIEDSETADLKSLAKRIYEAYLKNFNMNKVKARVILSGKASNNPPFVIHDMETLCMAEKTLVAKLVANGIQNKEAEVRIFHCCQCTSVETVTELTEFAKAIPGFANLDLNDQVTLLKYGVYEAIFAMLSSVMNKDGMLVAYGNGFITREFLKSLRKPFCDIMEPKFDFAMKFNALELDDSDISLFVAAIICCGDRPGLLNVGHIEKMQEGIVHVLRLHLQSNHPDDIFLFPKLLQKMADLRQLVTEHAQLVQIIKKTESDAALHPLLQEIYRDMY
How it was run: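 Chemiluminescence from complemented enzyme reported PPARalpha activation in cells after 6 hr of compound treatment at 37 C. The detection reagent was incubated for 60 min at room temperature, and compounds were scored as agonists.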

[20] = qHTS assay for cell viability of the p53RE-bla HCT-116 cell line (AID 743292); settings: p53RE-bla HCT-116 viability, ATP luminescence, 16 h; series mostly up to 95 µM; note: nearly all actives have a fitted effect of over 55% in size; note: potency is the fitted concentration of half-maximal effect
How it was run: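 Viability of compound-treated p53RE-bla HCT-116 cells is taken from ATP-dependent luciferase luminescence. Treatment lasts 16 h at 37 C after a 5 h settling period; detection follows 30 min at room temperature.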

Compound	Potency [1] [µM]	Potency [2] [µM]	Potency [3]	Potency [4]	Potency [5]	Potency [6]	outcome [7]	outcome [8]	outcome [9]	caspase-3 activation [10] [%]	Potency [11]	Potency [12]	Potency [13]	outcome [14]	Potency [15]	Potency [16]	Potency [17]	Potency [18]	max response [19]	Potency [20]
Clc1nc2ccccc2nc1Cl	> 92	> 92	inactive	inactive	inactive	inactive	inactive	inactive	inactive	15.8	inactive	inactive	inactive	inactive	inactive	inactive	inactive	inactive	0.306%	inactive
C=CC(=O)CC	> 92	> 92	inactive	inactive	inactive	inactive	inactive	inactive	inactive	0.103	inactive	inactive	inactive	inactive	inactive	inactive	inactive	inactive	8.86%	inactive
Cc1c(N)cccc1Cl	> 92	> 92	inactive	inactive	inactive	inactive	inactive	inactive	inactive	0.378	inactive	inactive	inactive	inactive	inactive	inactive	inactive	inactive	-2.61%	inactive
c1ccc(COCc2ccccc2)cc1	> 92	> 92	inactive	inactive	inactive	inactive	inactive	inactive	inactive	2.76	inactive	inactive	inactive	inactive	inactive	inactive	inactive	inactive	-3.88%	inactive
Nc1ccc(-c2ccc(N)c(O)c2)cc1O	> 92	> 92	inactive		inactive	inactive	inactive		inactive	0.00867	inactive	inactive	inactive	inactive	inactive	inactive	inactive	inactive	-5.39%	inactive
C=CC(=O)OCCCCCCOC(=O)C=C		> 92	inactive	inactive	inactive	inactive	inactive	inactive			inactive		39.8 µM (active)			39.8 µM (active)		inactive	0.65% and -0.822%	inactive
O=Nc1ccc(Nc2ccccc2)cc1			inactive		inactive	inactive	inactive	inactive	inactive	-5.38	inactive							inactive	-0.677% and -6.11%	inactive
Cc1c(C(=O)O)c(O)cc2c1C(=O)c1c(O)c([C@H]3O[C@H](CO)[C@@H](O)[C@H](O)[C@H]3O)c(O)c(O)c1C2=O			inactive	inactive	inactive	inactive	inactive	inactive	inactive	-3.17	inactive	inactive		inactive				inactive	-8.63%	44.7 µM (active)
Oc1cc2c(cc1O)[C@H]1c3ccc(O)c(O)c3OC[C@@]1(O)C2		> 92	inactive	inactive	inactive	inactive	inactive	inactive	inactive	0.207	inactive					39.8 µM (active)		inactive	-1.65%	
C/C=C/C=C/C=O	> 92	> 92	inactive	inactive	inactive	inactive	inactive	inactive	inactive	29	inactive	inactive	inactive	inactive	inactive	39.8 µM (active)	inactive	inactive	-0.84%	inactive
O=C(OCC1CO1)C1CCCCC1C(=O)OCC1CO1 (centres undefined)	> 92	> 92	inactive		inactive	inactive	inactive	inactive	inactive	4.8	inactive	inactive	inactive	inactive	inactive		inactive	inactive	11.4%	inactive
Cc1cc(=O)oc2cc(O)cc(O)c12	> 92	> 92	inactive	inactive	inactive	inactive	inactive	inactive	inactive	-0.488	inactive	inactive	inactive	inactive	inactive	inactive	inactive	inactive	0.255%	inactive
C/C=C1/C(=O)C[C@H]2[C@@H]3CCC4=CC(=O)CC[C@]4(C)[C@H]3CC[C@]12C	> 92	> 92	inactive		inactive	inactive	inactive	inactive	inactive		inactive	39.8 µM (active)	50.1 µM (active)				50.1 µM (active)	inactive	-2.73%	inactive
O=[N+]([O-])c1cc(N(CCO)CCO)ccc1NCCO		67.7	inactive	inactive	inactive	inactive	inactive	inactive	inactive	-3.81	inactive	inactive		inactive	inactive	inactive		inactive	-11.2% and -4.73%	inactive
